Source: PubChem (The Scripps Research Institute Molecular Screening Center)
GPR151 ag: activators of human GPR151, primary screen, cell-based, PathHunter beta-arrestin, luminescence. AID 1508602, 2020. 1% of 650,000 active. activation, % at 11.2 µM. PathHunter beta-arrestin GPR151 cells; in the data active means activation above about 4.9%;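 further: 0% = median of compound wells and 100% = cells with positive control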
MITF inh: MITF inhibitors, primary screen, biochemical, AlphaScreen, human | Microphthalmia-associated transcription factor (Homo sapiens), O75030 | AlphaScreen MITF homodimerization, bead proximity signal | inhibition, % at 2.6 µM | 0.91% of 650,000 active; in the data active means inhibition above about 50%;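 further: 0% = vehicle wells with protein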
TEAD-YAP block: TEAD-YAP interaction inhibition, primary screen, TEAD-YAP interaction inhibitor project, luminescence, HEK-TIYL cells | TEAD-Gal4/YAP UAS-luciferase luminescence | inhibition, % at 9.12 µM | 1.4% of 640,000 active | AID 1259422, 2018; in the data active means inhibition above about 32%;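 further: 0% = median of test compound wells and 100% = reference inhibitor wells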
FBW7 act: FBW7 E3 ligase activators, primary screen, biochemical, AlphaScreen, human; F-box/WD repeat-containing protein 7 (Homo sapiens), Q969H0; AlphaScreen FBW7–phospho-cyclin E peptide binding, activator screen; normalized activity (activation), % at 26.1 µM; 0.13% of 650,000 active; in the data active means normalized activity above about 1.9%;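 further: purified mutant Fbw7 with reduced substrate affinity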
Target sequence (Q969H0 whole entry, looked up): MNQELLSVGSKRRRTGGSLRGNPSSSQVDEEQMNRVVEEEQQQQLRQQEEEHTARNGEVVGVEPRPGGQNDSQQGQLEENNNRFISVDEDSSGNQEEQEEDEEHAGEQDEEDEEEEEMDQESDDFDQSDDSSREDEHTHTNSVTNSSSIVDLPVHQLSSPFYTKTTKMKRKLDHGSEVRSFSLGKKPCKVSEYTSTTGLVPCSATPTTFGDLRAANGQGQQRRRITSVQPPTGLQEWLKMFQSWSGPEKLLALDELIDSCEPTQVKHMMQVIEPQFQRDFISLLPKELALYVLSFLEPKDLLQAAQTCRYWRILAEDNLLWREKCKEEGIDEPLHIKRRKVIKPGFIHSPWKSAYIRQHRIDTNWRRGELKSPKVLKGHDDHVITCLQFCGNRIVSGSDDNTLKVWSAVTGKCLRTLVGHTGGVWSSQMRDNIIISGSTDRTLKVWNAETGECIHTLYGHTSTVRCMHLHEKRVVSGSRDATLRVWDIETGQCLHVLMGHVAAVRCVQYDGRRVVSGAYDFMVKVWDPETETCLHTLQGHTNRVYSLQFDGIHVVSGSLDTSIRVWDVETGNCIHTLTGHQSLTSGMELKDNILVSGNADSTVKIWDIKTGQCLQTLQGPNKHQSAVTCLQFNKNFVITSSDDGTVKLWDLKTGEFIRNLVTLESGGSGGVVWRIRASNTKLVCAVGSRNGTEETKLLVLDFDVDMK
GPR151 conf act: GPR151 activators, triplicate retest, confirmation, cell-based, PathHunter beta-arrestin, luminescence; shares compounds with GPR151 ag; GPR151 PathHunter beta-arrestin cells, 90 min; % of EA-reagent control over plate median; activation, % at 11.2 µM; 6,700 tested, under 10 active; AID 1508609, 2020;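 active means mean percent activation across replicates above the confirmation screen cutoff of 4.91%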
GPR119 counter: GPR119 activators in beta-arrestin cells, counter-screen for GPR151 activator project, cell-based, PathHunter beta-arrestin, luminescence, triplicate; shares compounds with GPR151 ag; 90 min; 0 = compound-well median, 100 = enzyme-acceptor control; activation, % at 11.2 µM; 0.3% of 6,700 active; AID 1508611, 2020;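 active means mean percent activation in the counterscreen above 29.09%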;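 further: counterscreen on off-target GPR119 to flag nonselective hits from the GPR151 activator screen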
* hit, by the source's call; · = not tested or not shown. A selection: hits, their analogues and other compounds. The true share with any hit is near 3.4%.

SMILES | GPR151 ag | MITF inh | TEAD-YAP block | FBW7 act | GPR151 conf act | GPR119 counter
O=C(c1ccc(-n2cnnn2)cc1)N1CCCc2ccccc21 | 5.0* | -10 | 0 | 0 | 0 | -8
CN(C)C(=O)CCc1nc(-c2ccc(Cl)cc2)no1 | 7.2* | -6 | -47 | 0 | -1 | -18
CC(=O)c1ccc(N2CCN(CC(=O)NCc3cccs3)CC2)cc1 | 0 | 10 | 11 | 0 | · | ·
COc1cc(/C=C2/C(=O)N(c3ccc(I)cc3)N=C2C)ccc1O | 5.4* | 7 | 2 | 0 | -1 | 2
Cc1cc(C)cc(NC(=O)COc2cccc(C)c2)c1 | 6.3* | -17 | 5 | 0 | -1 | 2
O=C(c1c(F)cccc1F)N1CCN(S(=O)(=O)c2ccc(Br)cc2)CC1 | 6.1* | 5 | -14 | 0 | 0 | 13
Cc1cccc(NC(=O)c2ccc(F)c(S(=O)(=O)N3CCCc4ccccc43)c2)c1 | 2 | -2 | 10 | 0 | · | ·
COc1ccc(C2CC(=O)C3=C(C2)NC(C)=C(C(=O)OC(C)C)C3c2ccc(SC)cc2)cc1OC (configuration not stated) | 0 | -1 | 14 | 0 | · | ·
COc1ccccc1NC(=O)COc1ccc2oc3c(c2c1)CCCC3 | 2 | -4 | -2 | 0 | · | ·
COc1ccc(NC(=O)CSc2nnc(NC(=O)COc3ccccc3)s2)cc1 | -1 | 1 | 9 | 1 | · | ·
OCCCNc1nc(-c2cccnc2)nc2ccccc12 | -1 | 11 | 17 | 0 | · | ·
CCN(CC)C(=O)CSc1nc2cc3c(cc2c(=O)n1CCCCCC(=O)NCc1ccc2c(c1)OCO2)OCO3 | -1 | 4 | -8 | 0 | · | ·
COc1ccc(CNC(=O)c2c(C)nc3c(C)cccn23)cc1OC | 5.1* | 16 | 25 | 0 | 0 | 5
CC(=O)Nc1ccc(N(C)S(C)(=O)=O)cc1 | 9.3* | -6 | -2 | 0 | 0 | -6
COC(=O)c1ccccc1NC(=O)c1sc2ncnc(N3CCc4ccccc4C3)c2c1C | 1 | 1 | 3 | 0 | · | ·
Cc1cccc(OCC(=O)Nc2ccc(S(=O)(=O)N(C)Cc3ccccc3)cc2)c1 | 5.6* | -7 | -9 | 0 | 0 | 4
Cc1nn(-c2ccccc2)c(Cl)c1/C=N\O | 5.1* | -5 | -5 | 0 | 3 | 5
CCN1C(=S)O/C(=C/N(C(C)=O)c2ccccc2)C1=S | 0 | -5 | -74 | 0 | · | ·
O=C1NCC(O)=C1C=NCCO | 6.2* | 11 | 3 | 0 | 1 | 3
COc1ccc(C(=O)C2CCCN(C(=O)/C=C/c3cccnc3)C2)c(C)c1 (configuration not stated) | -3 | 20 | 0 | 1 | · | ·
Cc1cc(C)c(NC(=O)CCC(=O)NN)c(C)c1 | 0 | 2 | 1 | 0 | · | ·
CCOC(=O)C1=C(C)N=c2s/c(=C\c3ccc(Br)o3)c(=O)n2C1c1ccc(OC(C)C)cc1 (configuration not stated) | 5.0* | 14 | -7 | 0 | 1 | -7
COc1cc(/C=C2/NC(=O)N(Cc3ccc(F)cc3)C2=O)cc(Cl)c1OC | 5.2* | -4 | -13 | 1 | 0 | 0
O=C1COc2cc(-c3c(NC4CCCCC4)c(=O)c3=O)ccc2N1 | 14* | 4 | -6 | 0 | 0 | -2
O=[N+]([O-])c1ccc2ncnc(N3CCN(Cc4ccc5c(c4)OCO5)CC3)c2c1 | 12* | 4 | 35* | -1 | 1 | 3
SMILES | GPR151 ag | MITF inh | TEAD-YAP block | FBW7 act | GPR151 conf act | GPR119 counter
CCn1c(COc2cccc(C)c2)nnc1SCC(=O)Nc1cccc(C(=O)O)c1 | 6.3* | 4 | 0 | 0 | 0 | 3
COc1ccc(OCCCCCNCCO)cc1 | -2 | -7 | -16 | 0 | · | ·
O=C(Nc1ccc(Br)cc1)c1ccc([N+](=O)[O-])o1 | 1 | 10 | 9 | 0 | · | ·
Cc1ccc(COc2c(Br)cc(/C=C(\C#N)c3nn(CCO)c(N)c3C#N)cc2Br)cc1 | 6.9* | 7 | -4 | 0 | 0 | 5
CC(=O)c1c(C)[nH]c(C(=O)COC(=O)CCCN2C(=O)c3ccccc3C2=O)c1C | 0 | 7 | 6 | 0 | · | ·
CC(C)N(CCNC(=O)c1cccc(Nc2ccnn2C)n1)C(C)C | 6.1* | 10 | -4 | 0 | -1 | -17
CCCCCCc1cc2cc(-c3nnc(-c4ccc([N+](=O)[O-])cc4)o3)c(=O)oc2cc1O | -2 | -7 | 4 | 0 | · | ·
CCn1nc(C)c(CN2CCC(n3nccc3NC(=O)C3CC3)CC2)c1C | 0 | 13 | 8 | 0 | · | ·
CN1CCN(C(=O)c2ccc(NC(=O)Cn3nc(-c4ccccc4F)ccc3=O)cc2)CC1 | -1 | 16 | 3 | 0 | · | ·
CN(C)CC(O)COc1ccc(CN2CCCN(c3ccccc3)CC2)cc1 (configuration not stated) | 1 | -2 | -10 | 0 | · | ·
CC(=O)c1[nH]c(C)c(C(=O)Nc2cc(Cl)ccc2C)c1C | 0 | 17 | -1 | 0 | · | ·
C=CCc1cc(OC)ccc1OCCCNCCN | 0 | 8 | 0 | 0 | · | ·
Cc1ccc(CN2CCNC(=O)C2CC(=O)NCc2cc(C(F)(F)F)ccc2F)cc1 (configuration not stated) | 6.5* | 0 | -3 | 0 | 0 | 5
c1ccc(Oc2ccc(Nc3nc(N4CCc5ccccc5C4)nc4c3ncn4C3CCCCC3)cc2)cc1 | 2 | 6 | 1 | 0 | · | ·
COC(=O)c1ccc(/C=C/C(=O)c2ccc(F)cc2)cc1 | 3 | 0 | -40 | 0 | · | ·
C=CCN(CC(=O)O)S(=O)(=O)c1ccc(C)c(C)c1 | 6.6* | 6 | 4 | 0 | 1 | 17
CS(=O)(=O)N(CC(=O)N1CCN(c2ccccc2F)CC1)c1ccc(F)cc1 | 0 | 2 | 4 | 0 | · | ·
C=CCn1c(C)cc(C(=O)COC(=O)CNC(=O)c2ccc(OCC)c(OCC)c2)c1C | 9.6* | 5 | -1 | 0 | 0 | 2
O=C(NC1CC1)C1CSC(c2cccs2)=N1 (configuration not stated) | -1 | 13 | 8 | 0 | · | ·
Nc1ccc(-c2nc3ccc(N)cc3[nH]2)cc1 | -5 | -13 | -17 | 0 | · | ·
CN1CCN(c2cc(-c3ccccc3)nc(-c3ccccn3)n2)CC1 | 0 | -5 | 2 | 0 | · | ·
